Source: PubChem BioAssay AID687014 (The Scripps Research Institute Molecular Screening Center, 2013)
Among all 370,000 compounds or so, about 6,800 (1.8%) were called active. The sample holds actives, similar compounds and a random draw of the others, so the mix is not that of the screen. A number with no mark means an inactive call.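 Rule for the calls: active = activation above a cutoff set at the mean of all screened compounds plus 3 SD (cut at about 10% in these data); inactive = the rest.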

What follows are molecules tested on Nuclear hormone receptor DAF-12 (Heterodera glycines), GAL4 fusion (assay: H. glycines DAF-12 receptor agonists, primary screen, cell-based, luminescence, HEK293, GAL4 fusion, UAS-luciferase (AID 687014;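 note: 0% = DMSO wells and 100% = sodium butyrate wells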)). Conditions: HEK293 GAL4-hgDAF12 UAS-luciferase reporter, agonist luminescence; at 6.8 µM; hits give high values; normalized to butyrate control.

Row | Compound | activation
1 | O=C(c1cnn2ccccc12)N1CCc2ccccc21 | 16.5% (active)
2 | O=C(NCCOc1ccccc1)c1ccccc1 | 14.6% (active)
3 | Cc1sc2ncnc(N3CCC(C(=O)Nc4nc5ccc(Cl)cc5s4)CC3)c2c1C | 12.9% (active)
4 | O=C(CSc1nc2ccccc2s1)N=Nc1c(O)[nH]c2ccccc12 | -2.84%
5 | O=C1NC[C@H](CCCCN2C[C@H](Cc3ccc(O)cc3)N(CCc3ccccc3)C(=O)C2=O)N(CCc2ccccc2)C1=O | -1.46%
6 | CC(=O)OCCN1CCCC12CCC(c1ccccc1)CC2 (stereo not given) | -0.9%
7 | Cc1cccc(NC(=O)Nc2ccc3c(c2)OCO3)n1 | 14.2% (active)
8 | CC(=O)NC(c1ccccc1)c1nc(-c2cccc(C(C)C)c2)cs1 (stereo not given) | 1.94%
9 | O=C(NCCc1ccc(F)cc1)c1ccc(S(=O)(=O)N2CCCCC2)cc1 | -1.32%
10 | c1csc(-c2nnc(COc3ncnc4sccc34)o2)c1 | 1.72%
11 | C#CCN([C@@H](C)C(=O)OCC)S(=O)(=O)c1ccc(Br)cc1F | 3.49%
12 | Cc1cc(O)cc(O)c1C(=O)Cc1cnn(-c2ccccc2)c1 | -1.43%
13 | O=C(NCCCN1CCN(c2ccccc2F)CC1)C1CCC(=O)N1C1CCCCC1 (stereo not given) | 0.6%
14 | CCOC(=O)[C@]12CCCCC/C=C\1N(Cc1ccc(OC)cc1)C(=O)[C@H]2CC(=O)NCCCN1CCCC1=O | 3.26%
15 | CNc1cncc(-c2ccc(NS(C)(=O)=O)cc2)n1 | 20.8% (active)
16 | CCC(=O)c1c(CC)c2n3c1=CC[C@H]3CC(Br)C=2 (stereo not given in full) | -0.81%
17 | O=S1(=O)c2c(cccc2N2CCCCC2)O[C@H](COCc2ccccc2)CN1C1CC1 | -1.38%
18 | Cc1cc(NS(=O)(=O)c2ccc(NC(=O)CSc3nnc(-c4ccc(C(C)(C)C)cc4)n3Cc3ccco3)cc2)nc(C)n1 | 0.44%
19 | COCC1CCCN(Cc2nc(-c3ccc4c(c3)OCO4)no2)C1 (stereo not given) | 6.75%
20 | CCN(CC)S(=O)(=O)c1cc(C(=O)Nc2ccccn2)ccc1C | 12.3% (active)
21 | O=C(NC(=S)Nc1ccccc1C(=O)O)c1ccc(-c2ccc(Br)cc2)o1 | -2.39%
22 | Cc1cccc(OCC(=O)OCC(=O)Nc2ccc(Cl)cn2)c1 | 0.27%
23 | O=C(Nc1ccc(Cl)c(Cl)c1)c1ccccc1NC(=O)C1CC=CCC1C(=O)O (stereo not given) | 15.7% (active)

Row | Compound | activation
24 | Cc1sc2nc(SCC(=O)c3ccc(O)c(O)c3)n(Cc3ccco3)c(=O)c2c1C | -0.58%
25 | CC(C)CSc1nnc(-c2cccnc2)n1Cc1ccccc1 | 0.98%
26 | COC(=O)C1=C(C)N(Cc2cccc(C(F)(F)F)c2)C(=NCc2ccccc2)NC1c1ccc(Cl)cc1 (stereo not given) | 4.18%
27 | COc1cccc(-c2nc3cc(C)ccc3o2)c1 | 17.6% (active)
28 | Cc1cccc(NC(=O)c2cc3c(C)nn(-c4ccccc4)c3s2)c1 | 3.47%
29 | O=S(=O)(c1ccccc1)N1CCC(c2nc3ccccc3o2)CC1 | -0.98%
30 | O=C(Nc1ccccc1)N1CCN(Cc2nc3ccccc3c(=O)[nH]2)CC1 | 3.62%
31 | O=C(COc1cccc(Cl)c1)NCc1ccccc1 | 10.5% (active)
32 | O=C1CC[C@@H](COc2ccc3[nH]cc(-c4ccccc4)c3c2-c2ccccc2)N1 | -0.08%
33 | CCc1ccc(NC(=O)Cn2nnc(C(=O)NCc3ccc4c(c3)OCO4)c2N)cc1 | -0.22%
34 | CCc1ccc(Oc2coc3cc(O)ccc3c2=O)cc1 | 2.19%
35 | CN1C(=O)c2cc(NS(C)(=O)=O)ccc2OC[C@@H]2O[C@@H](CC(=O)NCc3ccc(-c4ccccc4)cc3)CC[C@H]21 | -3.14%
36 | CC(=O)Nc1cccc(C(=O)OCC(=O)c2ccc3c(c2)OCO3)c1 | 17.4% (active)
37 | Cc1ccc(-c2nc(C3CCCN(S(=O)(=O)c4ccc(Br)s4)C3)no2)cc1 (stereo not given) | 1.98%
38 | COc1ccc(CN(C)Cc2nc3cc(OC)c(OC)cc3c(=O)[nH]2)c(OC)c1 | -1.81%
39 | CC[C@H](NC(=O)[C@H](Cc1ccccc1)NC(=O)[C@H]1O[C@@H](n2cnc3c(=O)[nH]c(N)nc32)[C@H](O)[C@@H]1O)c1ccccc1 | -0.43%
40 | O=Cc1ccc(OCc2cn3ccccc3n2)cc1 | 12.9% (active)
41 | CC1(C)OC(=O)C2=C(CC(CCc3ccccc3)OC2c2ccc(Cl)cc2)O1 (stereo not given) | 3.41%
42 | COc1ccccc1NS(=O)(=O)c1ccc(C)c(C(=O)NNC(=O)c2csc(N3CCOCC3)n2)c1 | -0.05%
43 | CCS(=O)(=O)N1Cc2ccccc2CC1C(=O)Nc1nc2ccc(F)cc2s1 (stereo not given) | 10.2%
44 | CC(Sc1nc2cc(Cl)ccc2s1)C(=O)Nc1ccc2c(c1)OCO2 (stereo not given) | 7.08%
45 | Cc1ccc(NN=C2C(=O)OC(C)(C)OC2=O)c(C)c1 | 11.5% (active)
46 | Cc1ccc(NC(=O)c2oc3ccccc3c2C)c([N+](=O)[O-])c1 | 0.32%

Row | Compound | activation
47 | COc1ccc(N(CC(=O)NC(C)(C)C)C(=O)c2ccco2)cc1 | 0.5%
48 | COc1ccc(S(=O)(=O)N2CCCC2CNC(=O)C(=O)NC2CC2)cc1 (stereo not given) | 0.71%
49 | CC(=O)c1ccccc1NC(=O)COC(=O)C1COc2ccccc2O1 (stereo not given) | 24.1% (active)
50 | Cc1ccc(-c2noc(CNC(=O)c3ccoc3C)n2)cc1 | -0.34%
51 | C=CCN(C)CC#Cc1ccccc1 | -1.36%
52 | COC(=O)c1c(-c2ccc(OC)cc2)c2c(c3c4ccccc4n(S(=O)(=O)c4ccc(C)cc4)c13)C(=O)N(C)C2 | -0.11%
53 | N#CC(=C1SC=CS1)c1nc(-c2ccccc2)cs1 | 8.13%
54 | CC(C)(C)OC(=O)N(Cc1ccccc1)Cc1ccc(OCc2cccc(NC(=O)c3ccccc3)c2)cc1 | 3.23%
55 | Nc1[nH]c(/C=C2/CCCCC2n2[nH]c(=O)n(-c3ccccc3)c2=O)c(Cc2ccccc2)[n+]1Cc1ccccc1 (stereo not given) | 0.06%
56 | CN(C)[C@H]1CCN(c2cccc3c2S(=O)(=O)N2CC[C@H](C2)O3)C1 | -1.45%
57 | COc1ccc(NC(=O)CC2COc3ccccc3O2)c(OC)c1 (stereo not given) | 1.72%
58 | COc1ccc(S(=O)(=O)N(C)C)cc1NC(=O)CSc1ncccn1 | 1.65%
59 | COC(=O)[C@H](C(C)C)N1CCc2nnn(Cc3ccc(C)cc3)c2-c2ccccc2S1(=O)=O | 1.86%
60 | CCOc1ccc(NC(=O)C2CCCN(C(=O)Nc3ccccc3)C2)cc1 (stereo not given) | 1.89%
61 | Cc1cc(NC(=O)c2ccco2)c(=O)n(Cc2c(F)cccc2Cl)c1 | -0.15%
62 | O=C(NC(=S)Nc1cccc2c(O)cccc12)c1cccc(Br)c1 | 0.96%
63 | CC(C)Cc1cc(C(=O)NCCc2ccccc2)no1 | 13% (active)
64 | COc1ccc(-n2c(SCC(=O)Nc3ccccc3-c3ccccc3)nnc2-c2cccnc2)cc1 | 0.21%
65 | NC(=O)Cc1ccc2sc(-c3ccccc3)nc2c1 | 16.9% (active)
66 | COC(=O)[C@H](C(C)C)N(CCc1cn(Cc2ccccc2)nn1)S(=O)(=O)c1ccc(F)cc1Br | -2.66%
67 | CCCCCCN1CCS(=O)(=O)N(Cc2ccc(C(F)(F)F)cc2)C(C(=O)OC)C1 (stereo not given) | 1.39%
68 | Cc1cc2nc(-c3ccc(NC(=O)c4cccnc4)cc3)oc2cc1C | 10.8% (active)
69 | c1ccc(-c2ccc3c(c2)NC(C2Nc4cc(-c5ccccc5)ccc4O2)O3)cc1 (stereo not given) | -0.29%

Row | Compound | activation
70 | Cc1ccc(C(=O)Nc2ccc(C)c(S(=O)(=O)N(C)C)c2)s1 | 17.3% (active)
71 | Cn1c(CNc2nc(-c3ccccc3)cs2)nnc1SCC(=O)c1ccccc1 | -0.81%
72 | Cc1nc(NC(=O)c2ccc3c(c2)OCCO3)ccc1Br | 7.16%
73 | COc1ccccc1C1C(C(N)=O)=C(C)Nc2nc(CCCO)nn21 (stereo not given) | 0.62%
74 | Cc1ccc(C(=O)C2CCN(CC(=O)NCCC(C)C)CC2)cc1 | -0.75%
75 | COc1ccc(OCc2cc(C(=O)N3CCCC3)no2)c2ccccc12 | 7.54%
76 | COCCNC(=O)Nc1ccc2nc(-c3ccco3)c(-c3ccco3)nc2c1 | -6.29%
77 | CCOC(=O)c1cc(-c2ccc(Cl)s2)nc2c1c(C)nn2C | -0.72%
78 | Cc1ccccc1N1CC(c2nc3ccccc3[nH]2)CC1=O (stereo not given) | 0.19%
79 | Clc1ccc(-n2c(COc3ccccc3)nnc2SCc2nc3ccccc3[nH]2)cc1 | 0.78%
80 | Cc1ccc(-c2nnc(SC(C)C#N)n2N)cc1 (stereo not given) | -2.55%
81 | Nc1c(C(=O)Nc2ccc3c(c2)OCCO3)nnn1Cc1ccccc1 | 11.1% (active)
82 | COC(=O)Nc1nc2ccc(C(=O)C3CC3)cc2[nH]1 | 6.35%
83 | Clc1ccc2nc(CSc3ccccc3)cn2c1 | 15.8% (active)
84 | COC(=O)C1CN(CCc2ccccc2)CCS(=O)(=O)N1Cc1ccc(F)cc1 (stereo not given) | 2.5%
85 | Cc1ccc(C(=O)O/N=C(\N)c2ccccn2)cc1Cl | 4.09%
86 | N#CCC[C@H]1CC[C@]2(CCCN(Cc3ccc(Cl)cc3)C2)O1 | -2.81%
87 | COc1ccc(/C(N)=N/OC(=O)Oc2ccccc2)cc1 | 1.76%
88 | CC(=O)Nc1cccc(C(=O)OCN2C(=O)c3ccccc3C2=O)c1 | -0.37%
89 | C=CCOC/C=C/C#CCN(CC=C)Cc1ccc(OC)cc1OC | 5.3%
90 | O=C(CCl)NC1CCCCN(Cc2cccc(C(F)(F)F)c2)C1=O (stereo not given) | -7.36%
